# Results reported in PMC11062922 (Nature Chemical Biology, 2023).
# Where two headings read alike, the source gives them in different places.
# Key:
# Conditions in all cases: read-out: apparent Kd, n = 1
# PAK4 = system: PAK4
# PHKG2 = system: PHKG2
# PKN1 = system: PKN1
# [1] = compound concentrations:100 nM and 1000 nM (sheet 'Lestaurtinib' of Supplementary Table 1),run:Lestaurtinib_02766_R2,Plate:MR027
# [2] = compound concentrations:100 nM and 1000 nM (sheet 'Lestaurtinib' of Supplementary Table 1),run:Lestaurtinib_02768_R1,Plate:MR028
# [3] = compound concentrations:100 nM and 1000 nM (sheet 'Lestaurtinib' of Supplementary Table 1),run:Lestaurtinib_02795_R1,Plate:MR022
# [4] = compound concentrations:100 nM and 1000 nM (sheet 'Lestaurtinib' of Supplementary Table 1),run:Lestaurtinib_02795_R3,Plate:MR022
# [5] = compound concentrations:100 nM and 1000 nM (sheet 'Lestaurtinib' of Supplementary Table 1),run:Lestaurtinib_02896_R3,Plate:MR030
# [6] = compound concentrations:100 nM and 1000 nM (sheet 'Lestaurtinib' of Supplementary Table 1),run:Lestaurtinib_03172_R1,Plate:MR031
# [7] = compound concentrations:100 nM and 1000 nM (sheet 'Lestaurtinib' of Supplementary Table 1),run:Lestaurtinib_03172_R3,Plate:MR031
# [8] = compound concentrations:100 nM and 1000 nM (sheet 'Lestaurtinib' of Supplementary Table 1),run:Lestaurtinib_03252_R1,Plate:MR032
# [9] = compound concentrations:100 nM and 1000 nM (sheet 'Lestaurtinib' of Supplementary Table 1),run:Lestaurtinib_03252_R2,Plate:MR032
# [10] = compound concentrations:100 nM and 1000 nM (sheet 'Lestaurtinib' of Supplementary Table 1),run:Lestaurtinib_03260_R1,Plate:MR033
# [11] = compound concentrations:100 nM and 1000 nM (sheet 'Lestaurtinib' of Supplementary Table 1),run:Lestaurtinib_03260_R2,Plate:MR033
# [12] = compound concentrations:100 nM and 1000 nM (sheet 'Lestaurtinib' of Supplementary Table 1),run:Lestaurtinib_02339_R1,Plate:MR001
# [13] = compound concentrations:100 nM and 1000 nM (sheet 'Lestaurtinib' of Supplementary Table 1),run:Lestaurtinib_02339_R2,Plate:MR001
# [14] = compound concentrations:100 nM and 1000 nM (sheet 'Lestaurtinib' of Supplementary Table 1),run:Lestaurtinib_02364_R1,Plate:MR002
substance,measurement,setting,value
Lestaurtinib,potency estimated from few doses,PAK4; [1],23.7 nM
same,potency estimated from few doses,PAK4; [2],35.4 nM
same,potency estimated from few doses,"PAK4; compound concentrations:100 nM and 1000 nM (sheet 'Lestaurtinib' of Supplementary Table 1),run:Lestaurtinib_02768_R2,Plate:MR028",29.5 nM
same,potency estimated from few doses,"PAK4; compound concentrations:100 nM and 1000 nM (sheet 'Lestaurtinib' of Supplementary Table 1),run:Lestaurtinib_02768_R3,Plate:MR028",32.7 nM
same,potency estimated from few doses,PAK4; [3],35.1 nM
same,potency estimated from few doses,"PAK4; compound concentrations:100 nM and 1000 nM (sheet 'Lestaurtinib' of Supplementary Table 1),run:Lestaurtinib_02795_R2,Plate:MR022",29.7 nM
same,potency estimated from few doses,PAK4; [4],113 nM
same,potency estimated from few doses,"PAK4; compound concentrations:100 nM and 1000 nM (sheet 'Lestaurtinib' of Supplementary Table 1),run:Lestaurtinib_02802_R3,Plate:MR029",24.8 nM
same,potency estimated from few doses,"PAK4; compound concentrations:100 nM and 1000 nM (sheet 'Lestaurtinib' of Supplementary Table 1),run:Lestaurtinib_02896_R1,Plate:MR030",35.9 nM
same,potency estimated from few doses,"PAK4; compound concentrations:100 nM and 1000 nM (sheet 'Lestaurtinib' of Supplementary Table 1),run:Lestaurtinib_02896_R2,Plate:MR030",30.1 nM
same,potency estimated from few doses,PAK4; [5],36.2 nM
same,potency estimated from few doses,PAK4; [6],32.7 nM
same,potency estimated from few doses,"PAK4; compound concentrations:100 nM and 1000 nM (sheet 'Lestaurtinib' of Supplementary Table 1),run:Lestaurtinib_03172_R2,Plate:MR031",29.6 nM
same,potency estimated from few doses,PAK4; [7],26.1 nM
same,potency estimated from few doses,PAK4; [8],43.4 nM
same,potency estimated from few doses,PAK4; [9],25.3 nM
same,potency estimated from few doses,PAK4; [10],48.6 nM
same,potency estimated from few doses,PAK4; [11],48 nM
same,potency estimated from few doses,PHKG2; [12],838 nM
same,potency estimated from few doses,PHKG2; [13],142 nM
same,potency estimated from few doses,"PHKG2; compound concentrations:100 nM and 1000 nM (sheet 'Lestaurtinib' of Supplementary Table 1),run:Lestaurtinib_02339_R3,Plate:MR001",275 nM
same,potency estimated from few doses,PHKG2; [14],462 nM
same,potency estimated from few doses,"PHKG2; compound concentrations:100 nM and 1000 nM (sheet 'Lestaurtinib' of Supplementary Table 1),run:Lestaurtinib_02364_R2,Plate:MR002",360 nM
same,potency estimated from few doses,"PHKG2; compound concentrations:100 nM and 1000 nM (sheet 'Lestaurtinib' of Supplementary Table 1),run:Lestaurtinib_02364_R3,Plate:MR002",574 nM
same,potency estimated from few doses,"PHKG2; compound concentrations:100 nM and 1000 nM (sheet 'Lestaurtinib' of Supplementary Table 1),run:Lestaurtinib_02367_R1,Plate:MR003",323 nM
same,potency estimated from few doses,"PHKG2; compound concentrations:100 nM and 1000 nM (sheet 'Lestaurtinib' of Supplementary Table 1),run:Lestaurtinib_02367_R3,Plate:MR003",356 nM
same,potency estimated from few doses,"PHKG2; compound concentrations:100 nM and 1000 nM (sheet 'Lestaurtinib' of Supplementary Table 1),run:Lestaurtinib_02381_R1,Plate:MR004",137 nM
same,potency estimated from few doses,"PHKG2; compound concentrations:100 nM and 1000 nM (sheet 'Lestaurtinib' of Supplementary Table 1),run:Lestaurtinib_02381_R2,Plate:MR004",197 nM
same,potency estimated from few doses,"PHKG2; compound concentrations:100 nM and 1000 nM (sheet 'Lestaurtinib' of Supplementary Table 1),run:Lestaurtinib_02381_R3,Plate:MR004",144 nM
same,potency estimated from few doses,"PHKG2; compound concentrations:100 nM and 1000 nM (sheet 'Lestaurtinib' of Supplementary Table 1),run:Lestaurtinib_02422_R1,Plate:MR006",213 nM
same,potency estimated from few doses,"PHKG2; compound concentrations:100 nM and 1000 nM (sheet 'Lestaurtinib' of Supplementary Table 1),run:Lestaurtinib_02422_R2,Plate:MR006",55.3 nM
same,potency estimated from few doses,"PHKG2; compound concentrations:100 nM and 1000 nM (sheet 'Lestaurtinib' of Supplementary Table 1),run:Lestaurtinib_02437_R1,Plate:MR007",135 nM
same,potency estimated from few doses,"PHKG2; compound concentrations:100 nM and 1000 nM (sheet 'Lestaurtinib' of Supplementary Table 1),run:Lestaurtinib_02443_R1,Plate:MR009",170 nM
same,potency estimated from few doses,"PHKG2; compound concentrations:100 nM and 1000 nM (sheet 'Lestaurtinib' of Supplementary Table 1),run:Lestaurtinib_02443_R2,Plate:MR009",193 nM
same,potency estimated from few doses,"PHKG2; compound concentrations:100 nM and 1000 nM (sheet 'Lestaurtinib' of Supplementary Table 1),run:Lestaurtinib_02443_R3,Plate:MR009",99.2 nM
same,potency estimated from few doses,"PHKG2; compound concentrations:100 nM and 1000 nM (sheet 'Lestaurtinib' of Supplementary Table 1),run:Lestaurtinib_02473_R1,Plate:MR010",310 nM
same,potency estimated from few doses,"PHKG2; compound concentrations:100 nM and 1000 nM (sheet 'Lestaurtinib' of Supplementary Table 1),run:Lestaurtinib_02473_R2,Plate:MR010",228 nM
same,potency estimated from few doses,"PHKG2; compound concentrations:100 nM and 1000 nM (sheet 'Lestaurtinib' of Supplementary Table 1),run:Lestaurtinib_02473_R3,Plate:MR010",159 nM
same,potency estimated from few doses,"PHKG2; compound concentrations:100 nM and 1000 nM (sheet 'Lestaurtinib' of Supplementary Table 1),run:Lestaurtinib_02482_R1,Plate:MR011",197 nM
same,potency estimated from few doses,"PHKG2; compound concentrations:100 nM and 1000 nM (sheet 'Lestaurtinib' of Supplementary Table 1),run:Lestaurtinib_02482_R2,Plate:MR011",501 nM
same,potency estimated from few doses,"PHKG2; compound concentrations:100 nM and 1000 nM (sheet 'Lestaurtinib' of Supplementary Table 1),run:Lestaurtinib_02482_R3,Plate:MR011",248 nM
same,potency estimated from few doses,"PHKG2; compound concentrations:100 nM and 1000 nM (sheet 'Lestaurtinib' of Supplementary Table 1),run:Lestaurtinib_02496_R1,Plate:MR013",115 nM
same,potency estimated from few doses,"PHKG2; compound concentrations:100 nM and 1000 nM (sheet 'Lestaurtinib' of Supplementary Table 1),run:Lestaurtinib_02496_R2,Plate:MR013",362 nM
same,potency estimated from few doses,"PHKG2; compound concentrations:100 nM and 1000 nM (sheet 'Lestaurtinib' of Supplementary Table 1),run:Lestaurtinib_02496_R3,Plate:MR013",182 nM
same,potency estimated from few doses,"PHKG2; compound concentrations:100 nM and 1000 nM (sheet 'Lestaurtinib' of Supplementary Table 1),run:Lestaurtinib_02566_R1,Plate:MR014",309 nM
same,potency estimated from few doses,"PHKG2; compound concentrations:100 nM and 1000 nM (sheet 'Lestaurtinib' of Supplementary Table 1),run:Lestaurtinib_02566_R2,Plate:MR014",151 nM
same,potency estimated from few doses,"PHKG2; compound concentrations:100 nM and 1000 nM (sheet 'Lestaurtinib' of Supplementary Table 1),run:Lestaurtinib_02566_R3,Plate:MR014",182 nM
same,potency estimated from few doses,"PHKG2; compound concentrations:100 nM and 1000 nM (sheet 'Lestaurtinib' of Supplementary Table 1),run:Lestaurtinib_02572_R1,Plate:MR015",92 nM
same,potency estimated from few doses,"PHKG2; compound concentrations:100 nM and 1000 nM (sheet 'Lestaurtinib' of Supplementary Table 1),run:Lestaurtinib_02572_R2,Plate:MR015",444 nM
same,potency estimated from few doses,"PHKG2; compound concentrations:100 nM and 1000 nM (sheet 'Lestaurtinib' of Supplementary Table 1),run:Lestaurtinib_02584_R1,Plate:MR017",215 nM
same,potency estimated from few doses,"PHKG2; compound concentrations:100 nM and 1000 nM (sheet 'Lestaurtinib' of Supplementary Table 1),run:Lestaurtinib_02584_R2,Plate:MR017",239 nM
same,potency estimated from few doses,"PHKG2; compound concentrations:100 nM and 1000 nM (sheet 'Lestaurtinib' of Supplementary Table 1),run:Lestaurtinib_02606_R1,Plate:MR019",197 nM
same,potency estimated from few doses,"PHKG2; compound concentrations:100 nM and 1000 nM (sheet 'Lestaurtinib' of Supplementary Table 1),run:Lestaurtinib_02606_R2,Plate:MR019",175 nM
same,potency estimated from few doses,"PHKG2; compound concentrations:100 nM and 1000 nM (sheet 'Lestaurtinib' of Supplementary Table 1),run:Lestaurtinib_02606_R3,Plate:MR019",636 nM
same,potency estimated from few doses,"PHKG2; compound concentrations:100 nM and 1000 nM (sheet 'Lestaurtinib' of Supplementary Table 1),run:Lestaurtinib_02624_R1,Plate:MR020",390 nM
same,potency estimated from few doses,"PHKG2; compound concentrations:100 nM and 1000 nM (sheet 'Lestaurtinib' of Supplementary Table 1),run:Lestaurtinib_02624_R3,Plate:MR020",244 nM
same,potency estimated from few doses,"PHKG2; compound concentrations:100 nM and 1000 nM (sheet 'Lestaurtinib' of Supplementary Table 1),run:Lestaurtinib_02724_R1,Plate:MR021",270 nM
same,potency estimated from few doses,"PHKG2; compound concentrations:100 nM and 1000 nM (sheet 'Lestaurtinib' of Supplementary Table 1),run:Lestaurtinib_02724_R2,Plate:MR021",239 nM
same,potency estimated from few doses,"PHKG2; compound concentrations:100 nM and 1000 nM (sheet 'Lestaurtinib' of Supplementary Table 1),run:Lestaurtinib_02724_R3,Plate:MR021",180 nM
same,potency estimated from few doses,"PHKG2; compound concentrations:100 nM and 1000 nM (sheet 'Lestaurtinib' of Supplementary Table 1),run:Lestaurtinib_02741_R1,Plate:MR023",372 nM
same,potency estimated from few doses,"PHKG2; compound concentrations:100 nM and 1000 nM (sheet 'Lestaurtinib' of Supplementary Table 1),run:Lestaurtinib_02741_R2,Plate:MR023",355 nM
same,potency estimated from few doses,"PHKG2; compound concentrations:100 nM and 1000 nM (sheet 'Lestaurtinib' of Supplementary Table 1),run:Lestaurtinib_02741_R3,Plate:MR023",301 nM
same,potency estimated from few doses,"PHKG2; compound concentrations:100 nM and 1000 nM (sheet 'Lestaurtinib' of Supplementary Table 1),run:Lestaurtinib_02748_R1,Plate:MR024",208 nM
same,potency estimated from few doses,"PHKG2; compound concentrations:100 nM and 1000 nM (sheet 'Lestaurtinib' of Supplementary Table 1),run:Lestaurtinib_02748_R3,Plate:MR024",211 nM
same,potency estimated from few doses,"PHKG2; compound concentrations:100 nM and 1000 nM (sheet 'Lestaurtinib' of Supplementary Table 1),run:Lestaurtinib_02765_R1,Plate:MR026",637 nM
same,potency estimated from few doses,"PHKG2; compound concentrations:100 nM and 1000 nM (sheet 'Lestaurtinib' of Supplementary Table 1),run:Lestaurtinib_02765_R2,Plate:MR026",849 nM
same,potency estimated from few doses,"PHKG2; compound concentrations:100 nM and 1000 nM (sheet 'Lestaurtinib' of Supplementary Table 1),run:Lestaurtinib_02765_R3,Plate:MR026",487 nM
same,potency estimated from few doses,"PHKG2; compound concentrations:100 nM and 1000 nM (sheet 'Lestaurtinib' of Supplementary Table 1),run:Lestaurtinib_02766_R1,Plate:MR027",440 nM
same,potency estimated from few doses,PHKG2; [1],170 nM
same,potency estimated from few doses,PHKG2; [2],124 nM
same,potency estimated from few doses,PHKG2; [3],217 nM
same,potency estimated from few doses,PHKG2; [4],347 nM
same,potency estimated from few doses,"PHKG2; compound concentrations:100 nM and 1000 nM (sheet 'Lestaurtinib' of Supplementary Table 1),run:Lestaurtinib_02802_R2,Plate:MR029",197 nM
same,potency estimated from few doses,PHKG2; [5],250 nM
same,potency estimated from few doses,PHKG2; [6],153 nM
same,potency estimated from few doses,PHKG2; [7],213 nM
same,potency estimated from few doses,PHKG2; [8],635 nM
same,potency estimated from few doses,PHKG2; [9],91.1 nM
same,potency estimated from few doses,PHKG2; [10],321 nM
same,potency estimated from few doses,PHKG2; [11],323 nM
same,potency estimated from few doses,"PHKG2; compound concentrations:100 nM and 1000 nM (sheet 'Lestaurtinib' of Supplementary Table 1),run:Lestaurtinib_03260_R3,Plate:MR033",212 nM
same,potency estimated from few doses,PKN1; [12],424 nM
same,potency estimated from few doses,PKN1; [13],316 nM
same,potency estimated from few doses,PKN1; [14],497 nM
